# CHT allo act – allosterically activates the human high affinity choline transporter. Q9GZV3. CHT-expressing cells, membrane potential dye, choline EC20; hits give high values; LV-AA mutant CHT in HEK293 cells. B-score at 10 µM. actives 0.49% (n = 310,000);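 active = initial fluorescence not abnormally high and integrated response B-score, plate-corrected, over 3 SD above library mean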
# Target sequence (Q9GZV3 whole entry, looked up): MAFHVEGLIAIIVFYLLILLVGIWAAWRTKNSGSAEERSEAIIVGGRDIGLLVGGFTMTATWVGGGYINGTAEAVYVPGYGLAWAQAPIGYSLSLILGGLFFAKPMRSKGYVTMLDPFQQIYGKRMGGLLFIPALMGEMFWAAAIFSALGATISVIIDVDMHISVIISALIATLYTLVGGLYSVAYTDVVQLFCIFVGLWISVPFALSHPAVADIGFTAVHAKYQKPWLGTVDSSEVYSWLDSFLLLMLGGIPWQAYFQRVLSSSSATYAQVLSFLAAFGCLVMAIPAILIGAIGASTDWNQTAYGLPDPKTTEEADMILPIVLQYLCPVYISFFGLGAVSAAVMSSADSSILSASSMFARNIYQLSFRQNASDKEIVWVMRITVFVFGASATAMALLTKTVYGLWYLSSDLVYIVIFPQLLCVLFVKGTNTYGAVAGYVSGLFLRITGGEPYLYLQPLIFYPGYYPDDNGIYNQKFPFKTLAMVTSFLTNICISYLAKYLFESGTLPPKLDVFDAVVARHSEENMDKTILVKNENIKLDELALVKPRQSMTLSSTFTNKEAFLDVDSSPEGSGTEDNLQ
# H9c2 TAG inh – triacylglycerol accumulation inhibition; inhibition, % at 12.5 µM; H9c2 cells, Nile Red lipid (TAG) fluorescence; cells loaded with 200 µM oleic acid; AID 651582; actives 0.66% (n = 230,000);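 active = pattern-corrected inhibition of lipid staining of at least 50% with the nuclear-stain viability signal not falling by more than 50%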;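 also: 0% = DMSO wells and 100% = triacsin C control wells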
# CHT block – inhibitors of human choline transporter CHT; Q9GZV3; CHT-expressing cells, membrane potential dye, choline response; hits give low values; B-score at 10 µM; actives 0.86% (n = 310,000);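 active = B-score over 3 SD under the library average, and starting fluorescence ratio not unusually high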;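 also: choline stimulus applied at its EC90 after an EC20 pre-addition; B-score computed on integrated fluorescence ratio after choline addition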
# MIN6 prolif-1 – inducers of beta-cell replication in MIN6 cells; MIN6 cells proliferation, ATPlite luminescence, 48 h; cells starved in 0.2% serum; 100% = growth in 10% serum; proliferation, % at 10 µM; actives 0.29% (n = 330,000);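 active = compounds whose signal lies at least 3.5 SD above the mean of all wells on their plate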;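 also: 0% = DMSO-treated cells in low-serum medium and 100% = 10% serum control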
# MIN6 prolif-2 – confirmation of inducers of beta-cell replication in MIN6 cells | shares compounds with MIN6 prolif-1 | MIN6 beta-cell proliferation, ATPlite luminescence, 48 h; cells kept in 0.2% serum; scaled between 0.2% and 10% serum | proliferation increase, % at 50 µM | 920 tested, under 10 active | AID 463095;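 active = proliferation increase above 40% at any of the four tested concentrations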
# Active calls of the source: *; i = inactive; · = no result given. Hits are enriched below; roughly 1.7% of the tested compounds scored in any of these assays.
SMILES,CHT allo act,H9c2 TAG inh,CHT block,MIN6 prolif-1,MIN6 prolif-2
CCS(=O)(=O)c1ccc(Sc2nncn2C)c([N+](=O)[O-])c1,i,16,i,7.7*,-6
S=C1NCCc2ccccc2C1c1ccccc1Cl (centres undefined),i,-16,i,5.3*,-6
CCCCNc1ccc(S(N)(=O)=O)cc1[N+](=O)[O-],i,·,i,6.0*,-3
CNC(=O)C[C@H]1C(=O)N(Cc2ccccc2)C[C@@H]1Cc1ccccc1,·,3,·,·,·
Cc1ccc(CNC(=O)CCCCCNC(=O)N2CCn3c2nc2ccccc23)cc1,i,·,i,5,·
COc1ccc(N(CCCN2C(=O)c3cccc4cccc(c34)C2=O)C(=O)c2cccnc2)cc1,i,·,i,7,·
C=CCOc1ccc(-c2nc3c(c(=O)[nH]c(=O)n3CCC)n2CCCC)cc1,i,·,i,0.0*,3
Cc1c(Br)c([N+](=O)[O-])nn1CC(=O)Nc1c(C)n(C)n(-c2ccccc2)c1=O,i,·,i,-3,·
COc1ccc(CN2CCC[C@]3(N[C@H](c4ccccc4)[C@@H]4C(=O)N(C)C(=O)[C@@H]43)C2=O)cc1,·,1,·,·,·
O=S(=O)(c1ccccc1)N1CCN(c2cccc(Cl)c2)CC1,i,·,i,7.2*,-6
O=C1C(=Cc2ccccc2O)SC(=S)N1CCCN1CCOCC1,·,9,·,·,·
OCc1nc2ccccc2n1C/C=C/c1ccccc1,i,14,i,-3,·
COc1cc(CC(=O)NCCCc2ccccc2)cc(OC)c1OC,i,·,i,6.0*,-2
O=C(NC1CCS(=O)(=O)C1)c1cccc(Cl)c1 (centres undefined),i,6,i,-2,·
c1ccc2c(c1)OCC(c1csc3ncnc(N4CCOCC4)c13)O2 (centres undefined),i,·,i,5.3*,-4
CSCCC(NC(=O)c1ccco1)C(=O)NCCc1ccc(Cl)cc1 (centres undefined),·,12,·,-1,·
COc1cccc(/C=N/NC(=O)c2ccccc2)c1OS(=O)(=O)c1ccccc1,i,·,i,0,·
CCCn1c(-c2nonc2N)nc2ccccc21,i,-8,i,9.0*,-1
CCOC(=O)c1c2n(c3ccc(O)cc13)CCC2,i,-16,i,9.1*,0
CS(=O)(=O)NCCNc1ccc(Cl)cc1[N+](=O)[O-],i,·,i,7.7*,-1
NS(=O)(=O)c1cccc(NC(=O)COC(=O)C2(c3cccc(F)c3)CCCC2)c1,i,·,i,0,·
CC(=O)Nc1cccc(-c2cnc(N)c(C(=O)c3cccnc3)n2)c1,·,-22,·,11*,-4
COCC1CCCCN1C(=O)c1ccc(OC)c(OC2CCN(C(C)C)CC2)c1 (centres undefined),i,·,i,4.8*,-2
COC1=CC(=O)[C@@]2([C@@H]1O)[C@@H](Cl)C[C@]13C(OC)=C(OC)C(=O)C[C@]21CCN3C,·,-2,·,0,·
CCN(CC)S(=O)(=O)c1cc(OC)c(Cl)cc1OC,i,·,i,7.8*,-1
SMILES,CHT allo act,H9c2 TAG inh,CHT block,MIN6 prolif-1,MIN6 prolif-2
O=C(OCc1cccc(F)c1)c1ccc2c(=O)n3c(nc2c1)CCC3,i,-2,i,-1,·
CCOc1ncccc1C(=O)Nc1ccc2c(C)cc(=O)oc2c1,i,9,i,8.1*,3
COc1ccc(-c2cc(C(=O)Oc3ccc([N+](=O)[O-])cc3)c3ccccc3n2)cc1,i,6,i,-6,·
Cn1nc(OCC(=O)O)cc1C(F)(F)F,i,6,i,6.3*,7
CCOC(=O)CNC(=O)C1(NC(=O)CNC(=O)OCc2ccccc2)CCCC1,·,3,·,·,·
CCN(CC)CCN(C(=O)CN1C(=O)c2ccccc2C1=O)c1nc2cc3c(cc2s1)OCO3,i,13,i,10*,-2
CN(C)C(=O)CCc1ccc2c3c([nH]c2c1)[C@]1(C)[C@@H](C(=O)N2CCOCC2)C[C@H](CC(=O)NCCCn2ccnc2)C(=O)N1CC3,·,5,·,·,·
Cc1cccc2[nH]c(CCNC(=O)C3CCC(=O)N(CCc4cccc(F)c4)C3)nc12 (centres undefined),i,·,i,-2,·
CCOc1c2ccc(C(=O)NC3CCCc4ccccc43)cc2nn1C (centres undefined),i,10,i,-4,·
OC(c1ccc(Cl)cc1)c1nccc2ccccc12 (centres undefined),i,6,i,5.5*,-6
COC(C(=O)Nc1ccnn1C1CCN(Cc2ccc(C)s2)CC1)c1ccccc1 (centres undefined),i,-19,i,9.2*,-3
Cc1cc(NC(=O)CSc2c3c(nc4ccccc24)CCC3)no1,i,2,i,16*,-6
c1ccc(CN2C3=NCCN3c3ccccc32)cc1,i,·,i,4,·
Cc1ccc(N(CC(=O)NCc2ccccn2)S(=O)(=O)c2ccccc2)cc1C,i,·,i,9.0*,2
CCOC(=O)c1oc2nc(C)c3c(c2c1N)CC(C)(C)OC3,i,8,i,0,·
COc1ccc(C(=O)NCc2cc(C(C)C)no2)cc1OC1CCN(C(C)C)CC1,·,·,·,-3,·
CN(C)CCN(C(=O)CN1C(=O)c2ccccc2C1=O)c1nc2cc3c(cc2s1)OCO3,i,-3,i,6,·
OCCC1CN(Cc2c(F)cccc2Cl)CCN1C1CCCC1 (centres undefined),i,-9,i,8.1*,0
Cc1ccc(C)c(C(O)c2ncc(-c3ccc(Cl)cc3)[nH]2)c1 (centres undefined),·,-35,·,·,·
COc1ccc(CC(=O)NC(C)c2ccc(S(N)(=O)=O)cc2)cc1S(=O)(=O)N1CCOCC1 (centres undefined),i,28,i,-2,·
Cc1ccc(NC(=O)CCC(=O)N/N=C/c2coc3ccc(F)cc3c2=O)cc1,i,-10,i,11*,-6
O=C(NCCCN1CCOCC1)c1ccc2c(c1)N(Cc1cccc(Cl)c1)C(=O)c1ccccc1S2=O (centres undefined),i,·,i,-5,·
Cc1ccc(C(=O)OCC(=O)Nc2sccc2C(N)=O)cc1NC(=O)c1ccco1,i,-8,i,6.1*,3
OCC[C@@H]1C[C@H](O)[C@@H](O)[C@]2(CCc3ccccc3CO2)O1,i,3,i,2,·
C=CCNc1nc(-c2ccccc2)c(C(=O)OCC)cc1C#N,i,4,i,5.3*,-6
SMILES,CHT allo act,H9c2 TAG inh,CHT block,MIN6 prolif-1,MIN6 prolif-2
Cc1nc(NC(=O)c2ccc(Br)o2)ccc1Br,·,·,·,11*,-1
N#Cc1c2c(c(NCCN3CCOCC3)n3c1nc1ccccc13)CCCC2,i,1,i,7.5*,5
COc1ccc(-n2c(C)nn(CCOc3ccccc3)c2=O)cc1,i,9,i,-3,·
COc1ccc(NC(=O)CS(=O)c2ccc(F)cc2)cc1 (centres undefined),i,-3,i,12*,-1
COc1cc(NC(=O)CN(c2ccc(C)cc2)S(=O)(=O)c2c(C)n[nH]c2C)cc(OC)c1,i,-11,i,0.0*,-6
CN1C(=O)c2cccc3c(Br)ccc(c23)C1=O,i,-2,i,6,·
CN(CCc1ccccc1)C(=O)c1ccc(NC(=O)Cc2ccc(NC(=O)C3CCCN(C(=O)c4ccccc4)C3)cc2)cc1 (centres undefined),·,2,·,·,·
